In PubChem BioAssay AID1063 (University of Pittsburgh Molecular Library Screening Center, 2008):
Screen size: about 200,000 compounds; about 18,000 (9%) were called active. Rule as the data show it: active = inhibition above about 50%; inactive = the rest. For the sample, actives were picked, then their nearest neighbours and some compounds at random. Where a SMILES comes first, the peptide text is derived from it. The star is where a group is joined. Bz = O=C(c1ccccc1)*

Test: antileishmanial activity against promastigotes – primary screen (AID 1063);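 also: promastigotes grown with compound for 44 hours at 28 °C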
Conditions: Leishmania major promastigotes, resazurin fluorescence viability; at 10 µM; active compounds read high

Compound | inhibition
CCOC(=O)C1(Cc2ccccc2C(F)(F)F)CCN(C(=O)c2cc(C)n(C)n2)CC1 | 5.02% (inactive)
COc1cccc(-n2nc(C(=O)N3CCN(Cc4ccccc4)CC3)c3ccccc3c2=O)c1 | -6.17% (inactive)
Cc1sc2ncnc(Sc3nc4ccccc4s3)c2c1C | 7.91% (inactive)
CC(=O)c1sc(NC(=O)C2=NN(c3ccccc3)C(=O)CC2)nc1C | 2.95% (inactive)
CC(=O)c1cc(C#N)c(N2CC(C)OC(C)C2)nc1C (stereo not drawn) | -0.03% (inactive)
Cc1noc(C)c1CSCC(=O)Nc1nc2ccc(Oc3ccccc3)cc2s1 | 2.23% (inactive)
COc1ccc(C(c2nnnn2C2CCCCC2)N2CCN(c3ccccc3F)CC2)cc1 (stereo not drawn) | 96.8% (active)
COc1ccc(-c2ccc(CNCCCN3CCOCC3)o2)cc1Cl | 40% (inactive)
c1ccc2cc(OCCN3CCCC3)ccc2c1 | 84.2% (active)
CN(C)c1nc(N)nc(Cn2nnc(-c3ccc(C(F)(F)F)cc3)n2)n1 | -9.02% (inactive)
Cc1ccc(C)c(Cn2cnc3c(oc4ccccc43)c2=O)c1 | -7.39% (inactive)
COc1ccc(/C=N/NC(=O)C(C)N(c2ccc(OC)cc2)S(C)(=O)=O)cc1 (stereo not drawn) | 4.55% (inactive)
O=C(c1cccc(S(=O)(=O)Nc2ccccc2Cl)c1)N1CCN(C(=O)c2ccco2)CC1 | -0.85% (inactive)
Cc1c(CN2CCC(CO)(CCOc3ccccc3)CC2)[nH]c2ccc(Cl)cc12 | 100% (active)
c1ccc2c(c1)C(=NC1CCCCC1)NC2=NC1CCCCC1 | 100% (active)
O=C(c1ccc(F)cc1)N1CCCC(c2nc(-c3cccs3)no2)C1 (stereo not drawn) | 5.3% (inactive)
CC1(C)C2CCC1(C)C(OC(=O)c1ccc(O)cc1)C2 (stereo not drawn) | 14.5% (inactive)
COc1ccc(C(=O)NC(=S)NNC(=O)CCc2ccccc2)cc1 | 93.2% (active)
COc1ccccc1CNC(=O)COc1ccc(C)nc1[N+](=O)[O-] | 0.88% (inactive)
CC[C@H]1CN2CCc3cc(OC)c(OC)cc3[C@@H]2C[C@@H]1C[C@H]1NCCc2cc(OC)c(OC)cc21 | 100% (active)
Cc1ccnc(SCCn2c(N(C)Cc3ccccc3)nc3c2c(=O)n(C)c(=O)n3C)n1 | 34.8% (inactive)
Cc1ccc(C(=O)Nc2cccc3ncccc23)cc1[N+](=O)[O-] | 0.51% (inactive)
Cc1cccc(N(CC(O)CN(C)C)S(=O)(=O)c2ccccc2)c1 (stereo not drawn) | 95.9% (active)
CCCC(c1nnnn1C(C)(C)C)N1CCN(Cc2ccccc2)CC1 (stereo not drawn) | -6.34% (inactive)

Compound | inhibition
COc1ccc(CC(=O)NCc2nnc(SCC(=O)Nc3nccs3)n2C)cc1 | -3.12% (inactive)
O=c1[nH]n(-c2ccc([N+](=O)[O-])cc2)c(=O)c2ccccc12 | -3.65% (inactive)
Cc1cc(-c2n[nH]c(=S)n2/N=C/C(Br)=C/c2ccccc2)n[nH]1 | 88.5% (active)
C/C(CC1CC(C)(C)OC1=O)=N/Nc1nc(-c2ccccc2)cs1 (stereo not drawn) | 55.5% (active)
COc1ccc(C/C(N)=N/OC(=O)c2ccco2)cc1OC | -5.88% (inactive)
COc1ccc(/C=N/NC(=O)c2ccccc2)cc1OS(=O)(=O)c1ccccc1 | 4.68% (inactive)
CC(=O)Nc1ccc(/C(C)=N/NC(=O)CN(c2ccccc2Br)S(C)(=O)=O)cc1 | 50.5% (active)
COC(=O)c1ccc(NC(=S)Nc2cccc(C)n2)cc1 | 1.93% (inactive)
O=C(/C=C/c1ccccc1[N+](=O)[O-])OC1CCCCC1=O (stereo not drawn) | -5.55% (inactive)
CCOC(=O)Nc1ccc(NC(=O)OCC)cc1 | -2.26% (inactive)
COC(=O)c1cc2n(n1)CCCNC2=O | -4.96% (inactive)
Cc1nc(SCC(=O)Nc2cc(C)on2)c2c3c(sc2n1)CCCC3 | 1.37% (inactive)
COC(=O)c1ccc(Oc2nc(Nc3ccc(F)cc3)nc(N3CCCC3)n2)cc1 | 2.39% (inactive)
CN1C(=O)/C(=C/c2ccco2)SC1=Nc1cccc(C(=O)O)c1 | -6.02% (inactive)
O=C(NC(Cc1ccccc1)C(=O)N1CCCC1C(=O)O)c1ccccc1 (stereo not drawn) (Bz-Phe-Pro-OH; configuration not given here) | -8.5% (inactive)
COc1ccc(NC(=O)CN(C)S(=O)(=O)c2ccccc2)cc1OC | -1.12% (inactive)
COc1cccc(OCC(O)CN2CCN(CCO)CC2)c1 (stereo not drawn) | -0.73% (inactive)
Cc1[nH]n(-c2cccc(Cl)c2)c(=O)c1/C=N/n1c(C)nc2ccccc2c1=O | -15.8% (inactive)
COc1ccc(-c2csc(NC(=O)COC(=O)Cc3ccc(Cl)cc3Cl)n2)cc1 | 1.41% (inactive)
Cc1cccn2c(=O)c3cc(C(=O)N4COCC4(C)C)n(C)c3nc12 | 89.9% (active)
COc1cccc(NC(=O)c2ccc3c(SCC(=O)O)c4c(nc3c2)CCCC4)c1 | 7.5% (inactive)
CN(Cc1cccc2ncccc12)C(=O)CC1C(=O)NCCN1Cc1ccc(F)cc1 (stereo not drawn) | -8.65% (inactive)
CCCCn1c(N)c(N2CCOCC2)c(=O)n(CC(=O)NCCc2ccccc2)c1=O | 1.59% (inactive)
O=C(CSCC(=O)Nc1cccc([N+](=O)[O-])c1)Nc1ccccc1 | 4.18% (inactive)

Compound | inhibition
COc1ccc(C(=O)Nc2ccc(S(=O)(=O)NC(C)C)cc2)cc1 | -3.72% (inactive)
CC1COc2ccccc2N1S(=O)(=O)c1ccccc1 (stereo not drawn) | 15.8% (inactive)
O=S(=O)(c1cccc(C(F)(F)F)c1)N1CCN(c2cnccn2)CC1 | -1.36% (inactive)
Cc1ccc(C(=O)N/C(=C/c2ccco2)C(=O)NCCc2c[nH]c3ccccc23)cc1C | 32.8% (inactive)
CS(=O)(=O)Nc1cccc(C2=NN(S(=O)(=O)c3ccccc3)C(c3cccs3)C2)c1 (stereo not drawn) | 90.1% (active)
Cc1ccc(N(C(=O)c2ccc(CN3CCOCC3)o2)C(C(=O)NCCC(C)C)c2cccs2)c(C)c1 (stereo not drawn) | 90.9% (active)
CS(=O)(=O)n1nc(-c2ccco2)nc1N | -6.28% (inactive)
COc1ccc(CCNC(=O)COC(=O)Cc2cc(OC)c(OC)c(OC)c2)cc1 | -3.11% (inactive)
CCCCCC(=O)Nc1ccc(C(=O)N/N=C/c2ccc([N+](=O)[O-])cc2)cc1 | 34.7% (inactive)
CC(=O)Nc1ccc(-c2csc(NC=C3C(=O)OC(C)(C)OC3=O)n2)cc1 | 0.56% (inactive)
C/C=C/c1ccc(OCCOc2ccc(C=O)cc2OC)c(OC)c1 | -4.56% (inactive)
COc1cccc(N(Cc2nnc3n2CCCCC3)C(=O)Nc2ccccc2F)c1 | -3.13% (inactive)
CCC(=O)c1ccc(OCC(O)CN2CC(C)OC(C)C2)cc1 (stereo not drawn) | 87.5% (active)
CCCCCCn1c(CN2CCCCC2)nc2c1c(=O)n(C)c(=O)n2C | 6.89% (inactive)
CCOc1ccc(NC(=O)NNC(=O)c2ccc(Cl)cc2Cl)cc1 | -5.16% (inactive)
C=Cn1c(C(=O)O)ccc1-c1ccc(OC)cc1 | -4.56% (inactive)
CC(C)(C)c1ccc(C(=O)NCc2nnc(SCC(=O)N3CCCc4ccccc43)n2-c2ccccc2)cc1 | -4.1% (inactive)
COCCNC(=O)NC(=O)COC(=O)C1(c2ccc(Cl)cc2)CC1 | -5.98% (inactive)
COc1cc(CNC2CCCCC2)c(Br)cc1OC1CCCC1 | 60.8% (active)
COc1ccc(NC(=O)COc2ccc(C(=O)OCC(=O)N(C)C3CCS(=O)(=O)C3)cc2OC)cc1 (stereo not drawn) | 2.14% (inactive)
COc1cccc(-n2c(SCC(=O)NC3CCCCC3)nc3n[nH]c(C)c3c2=N)c1 | 20.6% (inactive)
Cc1cc(SCC(=O)c2ccccc2)nc(SCC(=O)c2ccccc2)n1 | -2.75% (inactive)
O=C(Nc1cccc(NC(=O)N2CCN(c3ccccc3)CC2)c1)N1CCN(c2ccccc2)CC1 | 35.8% (inactive)
C#CCNC(=O)C1=C[C@@H](c2ccccc2)[C@H](CCCO)[C@@H](OCC)O1 | -3.12% (inactive)

Compound | inhibition
CC(CC(=O)C1C(C)C=CCC1(C)C)NNC(N)=O (stereo not drawn) | -5.44% (inactive)
Cc1cc(OC(=O)c2ccccc2)c([N+](=O)[O-])c(=O)[nH]1 | -2.98% (inactive)
CCCOC1CCCN(Cc2cn(C)nc2-c2ccccc2F)C1 (stereo not drawn) | -5.85% (inactive)
CCc1ccccc1NC(=S)N(CCN1CCCCCC1)Cc1ccco1 | 21.6% (inactive)
COc1cccc(NC(=O)c2ccc(Cn3cc([N+](=O)[O-])cn3)o2)c1 | 47.4% (inactive)
COc1ccc(-c2csc(NC(=O)c3ccc(N4C(=O)CCC4=O)cc3)n2)cc1OC | 6.8% (inactive)
CCN(CCCNC(=O)CCn1c(=O)[nH]c2ccsc2c1=O)c1ccccc1 | -5.73% (inactive)
CC1CCN(S(=O)(=O)c2ccc3ncn(CC(=O)N(C)C4CCCCC4)c(=O)c3c2)CC1 | -0.9% (inactive)
O=C(Nc1ccnc(-c2ccncc2)n1)c1cccs1 | 1.21% (inactive)
COc1ccc(Oc2c(Cl)cnn(-c3ccccc3)c2=O)cc1 | 59.1% (active)
CNc1nc2c(C)cccn2c(=O)c1C=Nc1ccc(OC)cc1 | 1.72% (inactive)
CC(C)N1CCC(=NNc2ccc([N+](=O)[O-])cc2S(=O)(=O)N2CCOCC2)CC1 | 100% (active)
COC(=O)C(=Nc1ccccc1)/C(C(=O)C(=O)N(C)c1ccccc1)=C(\O)c1ccc(Cl)cc1 | -4.81% (inactive)
CCOC(=O)C1CCN(C(=O)C2CCN(S(=O)(=O)c3c(C)noc3C)CC2)CC1 | -2.98% (inactive)
Cn1cc(CN2CCCCC2c2ccccn2)c(-c2ccc3c(c2)OCCO3)n1 (stereo not drawn) | -2.73% (inactive)
Cc1ccc(C)c(Cn2nnc3c(=O)[nH]c(C(=O)Nc4ccc(F)cc4)nc32)c1 | 39% (inactive)
COCC1CCCN(Cc2cn[nH]c2-c2cc3ccccc3o2)C1 (stereo not drawn) | 11.4% (inactive)
COc1ccc(NC(=O)CN2C(=O)CSC2=O)cc1 | -6.2% (inactive)
COc1ccc(/C=C/CN2CCCC(C(=O)c3cc(F)ccc3F)C2)cc1 (stereo not drawn) | 81.1% (active)
CC(C(=O)NC1CCCC1)N(c1ccc(Oc2ccccc2)cc1)S(C)(=O)=O (stereo not drawn) | 29.4% (inactive)
Cn1cnc([N+](=O)[O-])c1Sc1ccccc1 | 51.5% (active)
